# Assay results reported in the supplement of paper PMC12350171.
# Structures can show the parent of a compound that is named as a salt. Values without a mark were called inactive.
# Experiments:
# Details in all cases: 20 µM
# [1] = test system: Salmonella enterica typhimurium; test: growth AUC normalised to DMSO control (fraction of control); higher = less growth inhibition, active = hit call of the paper
# Procedure, shortened: (§1)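 Pathogens were passaged twice under anaerobic conditions, then inoculated into pre-reduced mGAM plates at a starting OD578 of 0.01, with compound at 20 μM and 1% DMSO, and sealed with breathable membranes. For Haemophilus parainfluenzae, the medium was supplemented with hemin and NAD. OD578 was read every hour for 24 h in three biological replicates. Growth-curve AUC was calculated by the trapezoidal rule up to the exponential-to-stationary transition and normalised to DMSO controls on the same plate.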
# Shigella flexneri = test: as above
# Procedure, shortened: as §1
# Vibrio cholerae = test: as above
# Procedure, shortened: as §1
# [2] = test system: Yersinia pseudotuberculosis; test: as above
# Procedure, shortened: as §1
# P. vulgatus RND KO = test: growth AUC normalised to DMSO control (median) (fraction of control); higher = less growth inhibition, active = hit call of the paper
# Procedure, shortened: (§2)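 In 96-well plates of mGAM seeded at OD578 0.01, strains that had been passaged twice overnight without oxygen were exposed to approved-drug library compounds at 20 μM with 1% DMSO. Hourly OD578 readings were taken for 24 h in an anaerobic incubator. The trapezoidal-rule area under the curve, with curves truncated at entry into stationary phase, was expressed relative to same-plate vehicle wells as the median of three biological replicates.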
# P. vulgatus WT = test: as above
# Procedure, shortened: as §2
# [3] = test system: S. enterica typhimurium WT; test: as above
# Procedure, shortened: as §2
# [4] = test system: S. enterica typhimurium tolC KO; test: as above
# Procedure, shortened: as §2
# 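For growth AUC normalised to DMSO control (median) in this document: active when median AUC fell below 0.1.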
SMILES,growth AUC normalised to DMSO control [1],growth AUC normalised to DMSO control (Shigella flexneri),growth AUC normalised to DMSO control (Vibrio cholerae),growth AUC normalised to DMSO control [2],growth AUC normalised to DMSO control (P. vulgatus RND KO),growth AUC normalised to DMSO control (P. vulgatus WT),growth AUC normalised to DMSO control [3],growth AUC normalised to DMSO control [4]
CN(C)[C@@H]1C(=O)C(C(=O)NCNCCCC[C@H](N)C(=O)O)=C(O)[C@@]2(O)C(=O)C3=C(O)c4c(O)cccc4[C@@](C)(O)[C@H]3C[C@@H]12 [Lymecycline],0.903 (active),0.947,0.448 (active),1.01,0.779,0.835,0.94,0.94
Clc1ccc(C(Cn2ccnc2)OCc2csc3c(Cl)cccc23)c(Cl)c1 (centres undefined) [Sertaconazole nitrate],1.02,1.06,1.05,0.913,1,1.01,1.01,0.935
CC(C)(C)C(=O)OCOC(=O)[C@@H]1N2C(=O)[C@@H](/N=C/N3CCCCCC3)[C@H]2SC1(C)C [Pivmecillinam hydrochloride],0.0179 (active),0.0752 (active),0.956,0.0551 (active),1.01,1.03,0.158,0.145
CN(C)CCCOc1nn(Cc2ccccc2)c2ccccc12 [Benzydamine hydrochloride],1,0.958,0.892,0.991,0.993,1.01,0.988,0.959
CO[C@@]1(NC(=O)C2SC(=C(C(N)=O)C(=O)O)S2)C(=O)N2C(C(=O)O)=C(CSc3nnnn3C)CS[C@@H]21 (some centres undefined) [Cefotetan],0.00234 (active),0.0192 (active),0.186 (active),0.0842 (active),0.0118 (active),0.0068 (active),0.00563 (active),0.00413 (active)
CC(C)(C)NCC(O)c1ccc(O)c(CO)c1 (centres undefined) [Salbutamol],0.985,0.97,0.984,0.985,0.985,0.956,0.992,0.997
Clc1ccc(COC(Cn2ccnc2)c2ccc(Cl)cc2Cl)c(Cl)c1 (centres undefined) [Miconazole],0.997,1.01,0.995,1.03,0.938,0.927,0.993,0.98
NC[C@H]1O[C@H](O[C@H]2[C@H](O[C@@H]3O[C@H](CO)[C@@H](O)[C@H]3O)[C@@H](O)[C@H](N)C[C@@H]2N)[C@H](N)[C@@H](O)[C@@H]1O [Ribostamycin sulfate salt],0.981,0.918,0.974,0.995,0.988,0.986,0.98,0.99
CC[C@H]1OC(=O)[C@H](C)[C@@H](O[C@H]2C[C@@](C)(OC)[C@@H](O)[C@H](C)O2)[C@H](C)[C@@H](O[C@@H]2O[C@H](C)C[C@H](N(C)C)[C@H]2O)[C@](C)(O)C[C@@H](C)CN(C)[C@H](C)[C@@H](O)[C@]1(C)O [Azithromycin],0.0316 (active),0.0334 (active),0.0396 (active),0.0337 (active),0.0189 (active),0.0116 (active),0.0218 (active),0.00733 (active)
c1ccc(-c2ccc(C(c3ccccc3)n3ccnc3)cc2)cc1 (centres undefined) [Bifonazole],1.01,1.04,1,1.02,0.983,1,0.999,0.92
O=C(COc1ccc(Cl)cc1)N1CCN(Cc2ccc3c(c2)OCO3)CC1 [Fipexide hydrochloride],0.987,0.971,0.875,0.992,1,0.966,0.995,0.942
Clc1cccc(Cl)c1NC1=NCCN1 [Clonidine hydrochloride],1.01,1.02,1.03,1.01,0.998,1.04,0.996,1.01
Clc1ccc(CSC(Cn2ccnc2)c2ccc(Cl)cc2Cl)cc1 (centres undefined) [Sulconazole nitrate],1.04,1.06,1.05,1.02,1.06,1.08,0.997,0.911
CN(Cc1cc(Br)cc(Br)c1N)C1CCCCC1 [Bromhexine hydrochloride],0.998,1.01,0.714 (active),1.02,0.999,0.977,1,0.948
CC(=O)Oc1cc(C(C)C)c(OCCN(C)C)cc1C [Moxisylyte hydrochoride],0.992,0.992,0.991,0.99,0.999,1,1.01,1
C[C@H]1O[C@@H](O[C@H]2[C@@H](O)C[C@H](O[C@H]3[C@@H](O)C[C@H](O[C@H]4CC[C@@]5(C)[C@H](CC[C@@H]6[C@@H]5C[C@@H](O)[C@]5(C)[C@@H](C7=CC(=O)OC7)CC[C@]65O)C4)O[C@@H]3C)O[C@@H]2C)C[C@H](O)[C@@H]1O [Digoxin],0.978,0.945,0.973,0.993,0.985,1.01,0.987,0.995
O=c1oc2ccccc2c(O)c1Cc1c(O)c2ccccc2oc1=O [Dicumarol],0.986,1,0.891,1,0.877,0.945,1,0.891
CO[C@H]1/C=C/O[C@@]2(C)Oc3c(C)c(O)c4c(O)c(c5c(nc6cc(C)ccn65)c4c3C2=O)NC(=O)/C(C)=C\C=C\[C@H](C)[C@H](O)[C@@H](C)[C@@H](O)[C@@H](C)[C@H](OC(C)=O)[C@@H]1C [Rifaximin],0.477 (active),0.56 (active),1.1,0.0303 (active),0.0137 (active),0.00787 (active),0.217,0.0409 (active)
CN(C)CCN1C(=O)c2ccccc2N(C)c2ccccc21 [Dibenzepine hydrochloride],0.986,0.972,0.984,0.977,0.994,0.979,0.988,0.992
C=CCSCC1Nc2cc(Cl)c(S(N)(=O)=O)cc2S(=O)(=O)N1 (centres undefined) [Althiazide],1.04,1.08,1.03,0.985,1.04,1.08,1.01,1.01
O=c1[nH]c(=O)n([C@H]2C[C@H](O)[C@@H](CO)O2)cc1F [Floxuridine],0.713 (active),0.729 (active),0.695 (active),0.44 (active),0.0504 (active),0.0573 (active),0.815,0.791
CC(C)(C(=O)O)c1ccc(C(O)CCCN2CCC(C(O)(c3ccccc3)c3ccccc3)CC2)cc1 (centres undefined) [Fexofenadine hydrochloride],1.02,1.02,1.04,0.99,1.01,1.01,1.01,1
COC(=O)Nc1nc2cc(C(=O)c3ccc(F)cc3)ccc2[nH]1 [Flubendazol],1.02,0.994,0.993,0.994,1.04,1.07,1.01,1
Cc1cccc(C)c1NC(=O)CN1CCN(CCCC(c2ccc(F)cc2)c2ccc(F)cc2)CC1 [Lidoflazine],1.01,1.02,1.01,1.02,1.04,1.04,1.01,0.938
c1ccc2[nH]c(-c3cscn3)nc2c1 [Tiabendazole],0.97,0.954,0.956,0.975,0.971,0.971,1,0.995
c1ccc2c(CC3=NCCN3)cccc2c1 [Naphazoline hydrochloride],0.994,1.01,1.01,1,0.958,0.943,0.992,0.999
CCCCNc1ccc(C(=O)OCCOCCOCCOCCOCCOCCOCCOCCOCCOC)cc1 [Benzonatate],1.01,0.993,0.996,0.989,1.01,0.954,1,1
CCC1NC(=O)c2cc(S(N)(=O)=O)c(Cl)cc2N1 (centres undefined) [Quinethazone],1.01,1.03,1.05,1.01,1.06,1.12,1.01,1.01
